High-throughput results deposited in PubChem BioAssay by National Center for Advancing Translational Sciences (NCATS).
The list is not random: actives were taken first. Their share in the collection is about 7.8%.
HCV inh – qHTS Assay for Inhibitors of Hepatitis C Virus (HCV) | Huh7.5.1 HCVcc-Cre infection, luciferase reporter, 44 h | actives 3.4% (n = 340,000) | Potency, µM (top dose mostly 41.8 µM), for the others: top-dose activity change, negative = inhibition, most hits filed as inhibitors; active means well fitted inhibition curve with a large enough effect; inconclusive means small, poorly fitted or top-dose-only effect, or another doubt; inactive means no such curve, though single readings can be large or run the other way; further: potency means the concentration at half of the fitted maximal effect
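Infectious HCV cell culture screen: compound-treated cells (1,000/well, pre-plated 4 h) are infected with HCVcc-Cre at roughly 0.5 moi and grown 44 h. Infection is quantified by luciferase signal after 15 min substrate incubation at room temperature.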
Vaccinia Venus – qHTS for Stage-Specific Inhibitors of Vaccinia Orthopoxvirus: Venus Reporter Primary qHTS; Vaccinia virus Venus reporter expression, fluorescence; Potency, µM (top dose mostly 36.5 µM), for the others: at the top dose activity change, negative = inhibition, hits mostly inhibitors; actives 0.46% (n = 330,000); calls by dose curve; tested in A549 cells; further: potency means the concentration at half of the fitted maximal effect; nearly all actives have a fitted effect of over 30% in size
VACV mCherry inh – qHTS for Stage-Specific Inhibitors of Vaccinia Orthopoxvirus: mCherry Reporter Primary qHTS. actives 0.63% (n = 310,000). Potency, µM (series often up to 36.5 µM), for inactives: at the highest dose activity change, negative = inhibition, most hits filed as inhibitors. Vaccinia virus mCherry reporter infection, fluorescence; calls by dose curve; tested in A549 cells; further: potency means the concentration at half of the fitted maximal effect; nearly all actives have a fitted effect of over 35% in size
HCMV inh – qHTS Assay for inhibitors of the human cytomegalovirus (HCMV) | HFF cells, HCMV-luciferase reporter, 72 h; hits give low values | activity change, negative = inhibition, % at 57.5 µM | actives 4.5% (n = 410,000) | AID 1259415, 2018; in the data active means activity change below about -60%; inconclusive means no clear call, values can overlap the other calls; inactive means above about -39%
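Two-dose cell screen: HFF monolayers treated with compounds and infected with luciferase-expressing HCMV at 1 PFU/cell, 72 h at 37C, then lysed for luciferase measurement.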
Lassa entry inh – qHTS for Inhibitors of binding or entry into cells for Lassa Virus; Lassa virus pseudotype entry inhibition, cell reporter; Potency, µM (series often up to 37.9 µM), for the others: top-dose activity change, negative = inhibition, most hits filed as inhibitors; actives 1.2% (n = 300,000); calls by dose curve; tested in HEK293 cells; further: potency means the concentration at half of the fitted maximal effect; nearly all actives have a fitted effect of over 50% in size
MARV entry inh – qHTS for inhibitors of binding or entry into cells for Marburg Virus; Marburg virus pseudotyped entry inhibition, cell reporter; Potency, µM (doses to about 37.8 µM), for inactives: at the top dose activity change, negative = inhibition, actives largely listed as inhibitors; actives 1.8% (n = 300,000); calls by dose curve; tested in HEK293 cells; further: potency means the concentration at half of the fitted maximal effect
* marks the source's active call; other numbers are inactive results; i = inactive; ? = inconclusive; · = no result shown; [ ] = another dose, or the depositor's remark. On the % scale 0 is the no-effect control and ±100 the full control effect.

SMILES | HCV inh | Vaccinia Venus | VACV mCherry inh | HCMV inh | Lassa entry inh | MARV entry inh
COC(=O)[C@H](NC(=O)c1cc(-c2ccccc2)nc2ccccc12)c1ccccc1 | 35µM* | -5% | -11% | -24 | ? | ?
COc1cccc(NC(=O)Nc2cccn(Cc3ccc(C)cc3)c2=O)c1 | 11µM* | · | · | ? | ? | ?
Cc1ccccc1OCC(O)Cn1c(=N)n(Cc2ccccc2)c2ccccc21 (centres undefined) | ? | 11µM* | 10µM* | -74* | ? | ?
COc1ccccc1NC(=O)Nc1nc(CC(=O)NCc2ccccn2)cs1 | ? | -9% | i | -4 | -16% | -6%
CCn1c2ccccc2c2cc(NC(=O)CN(C)CC(=O)Nc3ccc(N4CCOCC4)cc3)ccc21 | 11µM* | · | · | ? | · | ·
Cc1ncccc1C(=O)N1CCCC(c2cc(C(=O)Nc3ccc(C(C)(C)C)cc3)no2)C1 (centres undefined) | · | -11% | 6% | -18 | · | ·
Cc1ccc(S(=O)(=O)/N=C2\C=C(Nc3cccc(C(=O)O)c3)C(=O)c3ccccc32)cc1 | -7% | 5% | ? | 3 | ? | ?
CSC(=S)NN=C(C)c1cccc(C)n1 | 4µM* | ? | ? | -80* | ? | 5µM*
COc1ccc2[nH]c(=O)c(CN(CC3CCCO3)C(=O)Nc3ccc(F)cc3)cc2c1 (centres undefined) | ? | -11% | -19% | -31 | 11µM* | ?
Cc1cc(OC(C)C(=O)N2CCC(c3nc4ccccc4o3)CC2)ccc1Cl (centres undefined) | · | -21% | -9% | -16 | -15%[46.1 µM] | -4%[46.1 µM]
CC(=O)N(c1ccc(Cl)cc1)c1cn(C(C)=O)c2ccccc12 | 4% | -13% | -5% | 72 | -28%[46.1 µM] | ?
CCC1CCCCN1S(=O)(=O)c1ccc(C(=O)Nc2nnc(C3=COCCO3)o2)cc1 (centres undefined) | · | -17% | i | -14 | ? | ?
CN(C)CC/C=C1/c2ccccc2CS(=O)(=O)c2ccccc21 | 7% | -1% | -6% | 12 | 26%[46.1 µM] | -2%[46.1 µM]
COC(=O)C1CCN(Cc2ccc3c(c2)CN(C(=O)c2ccc4nc(C)c(C)nc4c2)CCO3)CC1 | · | -2% | -12% | · | · | ·
Cc1cccc(Cn2c(SCc3ccc(C(=O)NCc4ccccc4)cc3)nc3cccnc32)c1 | · | -7% | -10% | -16 | ? | ·
O=C(c1cccc([N+](=O)[O-])c1)n1nc(-c2ccccc2)nc1NCc1ccccc1 | 1% | -10% | -17% | 51 | 6% | 0%
O=S1(=O)CCOC[C@H](c2ccccc2)N1Cc1ccccc1 | -9% | -15% | ? | 21 | · | ·
COC(=O)C1=C(C)N(Cc2ccccc2)C(=NCc2ccc3c(c2)OCO3)N[C@H]1c1ccccc1 | ? | -29% | -13% | -4 | · | ·
Ic1ccccc1CN[C@@H]1C2CCN(CC2)[C@@H]1C(c1ccccc1)c1ccccc1 | ? | ? | ? | -99* | · | ·
NC(=S)N/N=C/c1ccc(Br)o1 | 15% | ? | ? | ? | · | ·
COc1ccccc1N1CCN(c2ccc3ccccc3n2)CC1 | ? | -23% | -29% | 77 | ? | ?
CCN(C(=O)CN(C)S(=O)(=O)c1ccc2c(c1)n(C)c(=O)c(=O)n2C)c1cccc(C)c1 | · | -7% | -8% | -25 | 1%[46.1 µM] | -11%[46.1 µM]
CCCCCC[n+]1ccccc1/C=C/c1ccc(N(C)C)cc1 | · | i | i | -97* | · | ·
Cn1c(=O)c2c(nc(SCc3nc(N)nc(N4CCCCC4)n3)n2C)n(C)c1=O | 6% | -7% | 2% | -69* | ? | 2%
Cc1ccn(CCC(=O)NCC2Cc3cc(Cl)cc(-c4ccc5[nH]ccc5c4)c3O2)n1 (centres undefined) | · | -18% | -23% | · | · | ·
SMILES | HCV inh | Vaccinia Venus | VACV mCherry inh | HCMV inh | Lassa entry inh | MARV entry inh
CN(C)/C=N/c1nc2c(ncn2C2CC(O)C(CO)O2)c(=O)[nH]1 (centres undefined) | · | 24% | -13% | · | · | ·
Cc1cc(C)c(CN2CCC(CO)(CCOc3ccccc3)CC2)cc1C | ? | -21% | -8% | -7 | ? | 11µM*
CCC(Cc1ccccc1)NC(=O)CN1C(=O)CSc2ncccc21 (centres undefined) | 13µM* | -2% | i | -24 | · | ·
Cc1ccc(/C=C2\SC(=S)N(CC3CCCO3)C2=O)o1 (centres undefined) | -6% | 148% | 31% | -85* | -2% | 21%[46.1 µM]
OC1(c2cccc(C(F)(F)F)c2)CCNCC1 | 2% | · | · | 22 | -2% | -24%
CCN(CC)c1ccc(NC(=O)c2c(C)nn(-c3ccc(F)cc3)c2-n2cccc2)c(C)c1 | · | -9% | -15% | -36 | -10%[46.1 µM] | ·
c1ccc(-n2nnnc2Sc2ncnc3sc4c(c23)CCCC4)cc1 | 4% | -6% | -13% | -7 | ? | ?
CCOC(=O)c1c(C)c(-c2ccccc2)n(CC(=O)Nc2cc(C)cc(C)c2)c1C | · | ? | -16% | -97* | · | 21%[46.1 µM]
O=[N+]([O-])c1cc([N+](=O)[O-])c(Oc2cccnc2Br)cc1NN1CCCCC1 | -5% | ? | 13µM* | 13 | · | ·
CCN(CC)CCN(Cc1cc2cc(C)ccc2[nH]c1=O)C(=S)Nc1ccccc1 | ? | -4% | -4% | -69* | -9%[46.1 µM] | ?
Cc1cccc(NC(=O)c2ccc3c(c2)OCCO3)c1 | -6% | -7% | -9% | 18 | ? | 7.9µM*
CN1CCN(c2ncnc3c2[nH]c2ccc(F)cc23)CC1 | 10µM* | -14% | -9% | -13 | 0% | -6%
CCOC(=O)c1cccc(NC(=O)CC2C(=O)N(c3ccccc3)C(=O)N2Cc2ccco2)c1 (centres undefined) | · | 0% | -7% | -38 | -29%[46.1 µM] | ·
Cc1cc(Cl)c(S(=O)(=O)N2CCCCCC2)cc1OCC(=O)NC1CCCCC1 | -2% | · | · | ? | -5% | -17%
O=c1[nH]c(SCCOc2cccc3ccccc23)nc2ccccc12 | 5% | -3% | -4% | ? | ? | 2.8µM*
CCOC(=O)c1cc(CC)sc1NC(=O)Cc1ccsc1 | 5.6µM* | -26% | -29% | ? | -8% | -21%
CCOc1ccccc1OCC(=O)OCC(=O)Nc1ncc(Cl)cc1Cl | 20% | -10% | i[1.46 µM] | -72* | 8% | 11%
O=C(NC1CCCCC1)C(c1cccs1)N(C(=O)c1ccco1)c1ccc2c(c1)OCCO2 (centres undefined) | ? | -7% | -14% | -61* | ? | ?
C#CCN(C[C@@H]1[C@@H](OC(=O)NCc2ccc(OC)c(OC)c2)[C@@H](OC(=O)NCc2ccc(OC)c(OC)c2)Cn2c(=O)ccc(=O)n21)S(=O)(=O)c1ccc(C)cc1 | · | ? | ? | -107* | · | ·
O=C(NCc1cccc(Cl)c1)C1CCCN(c2ncnc3c2nc2n3CCCCC2)C1 (centres undefined) | ? | -5% | -9% | -67* | ? | ?
